EPAC1 ag – qHTS for Agonist of cAMP-regulated guanine nucleotide exchange factor 3 (EPAC1): primary screen | Rap guanine nucleotide exchange factor 3 (Homo sapiens), O95398 | 360,000 compounds, 0.073% hits | EPAC1 agonist qHTS, biochemical assay; response scale: 100% = response to 6.5 mM cAMP | Potency, µM (doses to about 154 µM), inactives show at the highest dose activation, hits mostly activators; further: potency means the concentration at half of the fitted maximal effect; nearly all actives have a fitted effect of over 60% in size
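Compounds were pinned as a concentration titration into mixtures of EPAC1 (100 nM), BODIPY-GDP-loaded Rap1B (250 nM) and GDP (50 uM). After 5 min at room temperature, fluorescence was followed for 30 min; activity was scaled to 6.5 mM cAMP.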
EPAC1 antag – qHTS for Antagonist of cAMP-regulated guanine nucleotide exchange factor 3 (EPAC1): primary screen | Rap guanine nucleotide exchange factor 3 (Homo sapiens), O95398 | EPAC1 GEF assay, Rap1b-BODIPY-GDP exchange fluorescence | Potency, µM (doses to about 115 µM), inactives show at the top dose activity change, negative = inhibition, hits mostly inhibitors | 360,000 compounds, 0.14% hits | AID 720709, 2013;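 further: potency means the concentration at half of the fitted maximal effect; plate controls were vehicle for no effect and positive control for full effect; nearly all actives have a fitted effect of over 50% in size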
LDHA inh – qHTS assay for inhibitors of human lactate dehydrogenase. activity change, % (values are at about 110 or 230 µM). 480,000 compounds, 0.15% hits. purified LDHA, NADH/diaphorase-resazurin fluorescence; hits give low values. L-lactate dehydrogenase A chain (Homo sapiens), P00338; in the data active means activity change below about -30%; inconclusive means mostly about -25% to -30%;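 further: plate controls were DMSO wells for no effect and wells without enzyme for full effect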
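Human LDH5 at 2 nM final in Tris HCl pH 7.4 with 0.06 mM NADH and 0.2 mM pyruvate, reacted 5 minutes at room temperature. Remaining NADH coupled via diaphorase/resazurin; resorufin fluorescence read at 0 and 20 minutes, normalized to enzyme-free and DMSO wells.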
EPAC2 antag – qHTS for Antagonist of cAMP-regulated guanine nucleotide exchange factor 2 (EPAC2): primary screen; Rap guanine nucleotide exchange factor 4 (Homo sapiens), Q8WZA2; EPAC2 GEF exchange of Rap1B-BODIPY-GDP, fluorescence; Potency, µM (doses to about 114 µM), for the others: at the highest dose activity, negative = inhibition, most hits filed as inhibitors; 360,000 compounds, 0.18% hits; further: potency means the concentration at half of the fitted maximal effect; on the % scale 0 is the no-effect control and ±100 the full control effect; nearly all actives have a fitted effect of over 45% in size
Target sequence (Q8WZA2 whole entry, looked up): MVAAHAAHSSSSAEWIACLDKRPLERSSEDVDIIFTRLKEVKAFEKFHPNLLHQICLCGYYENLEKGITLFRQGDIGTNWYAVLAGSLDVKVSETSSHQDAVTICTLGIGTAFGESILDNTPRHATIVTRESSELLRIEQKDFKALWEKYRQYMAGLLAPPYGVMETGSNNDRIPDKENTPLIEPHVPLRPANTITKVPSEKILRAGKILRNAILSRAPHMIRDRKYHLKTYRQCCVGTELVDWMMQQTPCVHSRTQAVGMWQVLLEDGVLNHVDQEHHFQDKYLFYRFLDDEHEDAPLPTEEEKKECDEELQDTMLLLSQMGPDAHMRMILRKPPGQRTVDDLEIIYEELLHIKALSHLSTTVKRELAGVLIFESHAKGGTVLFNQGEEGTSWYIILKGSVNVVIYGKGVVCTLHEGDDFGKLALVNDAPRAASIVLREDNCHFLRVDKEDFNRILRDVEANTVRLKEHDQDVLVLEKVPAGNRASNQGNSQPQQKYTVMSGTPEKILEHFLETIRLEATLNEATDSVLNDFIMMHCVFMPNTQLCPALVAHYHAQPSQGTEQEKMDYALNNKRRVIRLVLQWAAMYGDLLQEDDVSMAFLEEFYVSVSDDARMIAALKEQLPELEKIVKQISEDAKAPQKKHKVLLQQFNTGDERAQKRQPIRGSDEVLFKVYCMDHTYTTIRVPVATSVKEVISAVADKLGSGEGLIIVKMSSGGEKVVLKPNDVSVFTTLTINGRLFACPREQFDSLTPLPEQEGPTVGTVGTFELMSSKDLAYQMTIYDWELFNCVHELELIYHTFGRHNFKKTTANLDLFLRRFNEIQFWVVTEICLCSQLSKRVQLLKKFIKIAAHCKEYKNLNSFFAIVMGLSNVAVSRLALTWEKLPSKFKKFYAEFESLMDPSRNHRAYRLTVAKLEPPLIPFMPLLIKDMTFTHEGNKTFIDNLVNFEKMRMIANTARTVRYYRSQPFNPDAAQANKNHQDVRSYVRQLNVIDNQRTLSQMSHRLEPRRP
EPAC2 agonist – qHTS for Agonist of cAMP-regulated guanine nucleotide exchange factor 4 (EPAC2): primary screen; EPAC2 activation, biochemical qHTS; response scale: 100% = 6.5 mM cAMP response; Potency, µM (titrated, usually from 154 µM), without a hit: at the highest dose activation, hits mostly activators; Rap guanine nucleotide exchange factor 4 (Homo sapiens), Q8WZA2; 360,000 compounds, 0.079% hits; AID 720711, 2013; further: potency means the concentration at half of the fitted maximal effect; nearly all actives have a fitted effect of over 50% in size
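Setup: EPAC2 100 nM, labeled Rap1B complex 250 nM, free GDP 50 uM. Compound titrations pinned in, brief spin, 5 min room temperature incubation. Kinetic fluorescence read over 30 min, normalized to 6.5 mM cAMP.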
USP1-UAF1 inh – Inhibitors of USP1/UAF1: Primary Screen. 390,000 compounds, 0.23% hits. recombinant USP1/UAF1, Ub-Rhodamine cleavage fluorescence. Ubiquitin carboxyl-terminal hydrolase 1 (Homo sapiens), O94782. Potency, µM (series often up to 57.1 µM), for the others: at the top dose activity change, negative = inhibition, actives largely listed as inhibitors; further: potency means the concentration at half of the fitted maximal effect; on the % scale 0 is the no-effect control and ±100 the full control effect; nearly all actives have a fitted effect of over 60% in size
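1 nM enzyme complex + cpd, 15 min RT; start with Ub-Rho 150nM final; kinetic fluorescence ex 480/em 540, 6 reads q60 s. Buffer 50mM HEPES pH 7.8, 0.5mM EDTA, 0.1 mg/ml BSA, 1mM TCEP, 0.01% Tween-20.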
Numbers without * were called inactive; ? = inconclusive; . = no result shown; + = active, no number. The list is not random: actives were taken first. Their share in the collection is about 0.56%. Unless noted, the call rests on the fitted dose curve; in most records, active means well fitted curve in the direction sought with a large enough effect; inconclusive means small, poorly fitted or top-dose-only effect, or another doubt; inactive means no such curve, though single readings can be large; an effect the other way counts as inactive or inconclusive.

SMILES | EPAC1 ag | EPAC1 antag | LDHA inh | EPAC2 antag | EPAC2 agonist | USP1-UAF1 inh
N#Cc1c(-c2ccco2)nc(SCC(=O)Nc2cccc(Cl)c2)[nH]c1=O | -4% | -23% | -12 | 0% | -14% | -12%
CCCCCCCCCCCCN1[C@@H](CC(=O)O)c2cc(F)ccc2S1(=O)=O | -40% | 79µM* | 8 | ? | -22% | ?
COCCn1cnc2c1c(=O)n(CC(=O)OCc1cc(C)cc(C)c1)c(=O)n2Cc1ccccc1 | . | . | -12 | . | . | .
O=C(O)c1cc(Br)ccc1NS(=O)(=O)c1cccc2nsnc12 | -5% | -11% | -47* | 0% | 0% | -15%
CCOc1ccc(Br)cc1S(=O)(=O)Nc1ccccc1N1CCOCC1 | 8% | 4% | -2 | -6% | 2% | -10%
CCN(CC)c1nc(N)c2c(N)n(-c3ccccc3C)c(=S)c(C#N)c2c1C#N | -23% | 89µM* | 7 | -7% | -10% | -22%
CCC(=O)NC(c1ccc(C)cc1)c1ccc2cccnc2c1O (stereo unspecified) | -6% | -25% | 9 | 16µM* | -1% | -12%
Cc1ccc(S(=O)(=O)Nc2cc([N+](=O)[O-])c([N+](=O)[O-])cc2NS(=O)(=O)c2ccc(C)cc2)cc1 | . | . | -3 | . | . | .
CCN(CC)CCC#CC(O)(c1ccccc1)c1ccccc1 | -4% | -10% | -2 | 11% | -1% | -13%
Cc1cc2c(s1)c1cnn(Cc3c(F)ccc(C)c3F)c(=O)c1n2C | . | . | -3 | . | . | .
COC(=O)C(C)Oc1ccc2c(=O)c(-c3ccc4c(c3)OCCO4)coc2c1 (stereo unspecified) | . | . | -34* | . | . | .
COc1ccc(/C=C2\C(=O)ON=C2c2ccccc2)cc1OC | 4% | 0% | -50* | 6% | -4% | -12%
O=C1C=CC(=O)c2c(O)c(CO)c(CO)c(O)c21 | 17% | ? | 19 | -1% | 9% | 14µM*
Oc1ccccc1-c1nc(NCc2cccnc2)c2ccccc2n1 | 19% | -12% | -6 | -12% | 3% | -4%
N#C/C(=C\c1cn(CCOc2ccccc2F)c2ccccc12)C(=O)NCc1cccs1 | 1% | -6% | 0 | -19% | -3% | -4%
O=C1c2ccccc2C(=O)N1c1nc(-c2cccs2)cs1 | 8% | ? | -5 | 56µM* | 10% | 2%
Cc1ccc(NCc2ccccc2OCc2ccccc2F)cc1 | 24% | -13% | 2 | 0% | 16% | -9%
NC(=O)CSc1nc2c(sc3ccccc32)c(=O)n1CCCC(=O)NCC1CCCO1 (stereo unspecified) | + | 123% | -2 | 92% | -4% | ?
CC(C)(C)c1ccc(-c2nc(-c3ccc(Br)o3)no2)cc1 | . | . | -31* | . | . | .
NS(=O)(=O)c1ccc(Nc2c([N+](=O)[O-])cncc2[N+](=O)[O-])cc1 | 5% | 7% | -33* | 0% | 1% | -13%
c1ccc(-n2cnnc2SCc2nc3ccccc3o2)cc1 | . | . | -5 | . | . | .
COc1ccc(OC)c(NC(=O)C(=O)NNC(=O)c2cccs2)c1 | 0% | -1% | -4 | 0% | -1% | -15%
COc1cc2c(cc1OC)C(c1ccccc1O)N(C1CC(=O)N(c3ccccc3)C1=O)CC2 (stereo unspecified) | 4% | 3% | 1 | -5% | 2% | -14%
O=c1cc(-c2ccccc2)nc2c(-c3ccccc3)c(C(F)(F)F)[nH]n12 | -5% | ? | -1 | 18µM* | -5% | -23%
CC(C)c1ccc(-c2csc(NC(=O)COCc3nc4ccccc4c(=O)[nH]3)n2)cc1 | . | . | 2 | . | . | .
SMILES | EPAC1 ag | EPAC1 antag | LDHA inh | EPAC2 antag | EPAC2 agonist | USP1-UAF1 inh
CCNC(=S)Nc1ccc(N2CCCCC2)cc1 | 7% | 7% | 2 | 4% | 4% | -9%
CCCCC1CCC(C(=O)Nc2ccc(OC)c3ncccc23)CC1 (stereo unspecified) | . | . | -30* | . | . | .
CC1CCN(C(=O)CSc2nnc(CN3CCOCC3)n2-c2ccccc2)CC1 | 9% | 32µM* | -6 | 2% | -6% | -1%
CCCc1[nH]c2ccc(C#N)cc2c1CCC | -23% | -27% | 5 | 28µM* | -1% | -28%
NC(N)=NS(=O)(=O)c1ccccc1 | . | . | 1 | . | . | .
Nc1c(Cl)ncnc1N/N=C/c1ccc(O)cc1 | -4% | ? | -1 | 28µM* | 3% | -2%
O=C1Cc2ccccc2C(=O)N1 | 9% | 56µM* | 15 | ? | 20% | .
Clc1ccccc1OCCCCN1CCNCC1 | -2% | 1% | -41* | 1% | 4% | -22%
CCC(=O)NCc1ccc(-c2nc3ccccc3s2)cc1 | . | . | -31* | . | . | .
Oc1ccc(CCNc2ncnc3ccc(Cl)cc23)cc1 | -13% | -1% | 1 | 12% | 2% | -24%
Cc1ccc(S(=O)(=O)/N=C2\C=C(NS(=O)(=O)c3ccccc3)C(=O)c3ccccc32)cc1 | -4% | ? | 39 | ? | 18% | 18µM*
O=C(N=c1ccn(-c2nc3ccccc3nc2NS(=O)(=O)c2ccc(Cl)cc2)cc1)c1cccs1 | -6% | -22% | -3 | 14% | 3% | -16%
Cc1[nH]c(=O)[nH]c(=O)c1Sc1ccccc1[N+](=O)[O-] | -2% | 18% | 4 | 5% | 9% | -23%
Cc1ccc(C(=O)N/N=C/c2ccc([N+](=O)[O-])s2)cc1 | 2% | -6% | -35* | 6% | 5% | 1%
Cc1ccnc(NS(=O)(=O)c2ccc(NC(=O)Cc3c(F)cccc3Cl)cc2)n1 | -3% | 0% | -2 | ? | 7% | -25%
O=C(O)c1ccc(/C=C/C(=O)c2cccc(Br)c2)cc1 | . | . | -10 | . | . | .
COC(=O)C1=C(C)Nc2nc(SC(C)C)[nH]c(=O)c2C1c1cccnc1 (stereo unspecified) | . | . | -1 | . | . | .
CN(CC(=O)NCCc1ccccc1)Cc1ccc(C(F)(F)F)cc1 | . | . | 7 | . | . | .
Cc1ccc2oc(C(=O)N(C)CC(=O)Nc3ccc(Br)cc3C)cc(=O)c2c1 | . | . | -4 | . | . | .
